Results as given in article PMC5515408, “Sequence-specific DNA binding by MYC/MAX to low-affinity non-E-box motifs”.
Whole data set: some 5,000 sequences, median “log2 normalized fluorescence” near 0.089, cut for the highest 2% near 0.81. Shown is part of a subset that was picked to be rich in the highest values.

What follows are sequences tested against MYC (p64);MAX (p21), in MYC:MAX (human;human, UniProt P01106-1;P61244-2 1-439;1-151, |) (assay: protein-binding microarray (anti-MAX antibody); PBM: 15 mM Tris-HCl pH 7.5, 100 mM KCl, 0.075% NP40, 7.5 mM beta-mercaptoethanol, 375 ng/ul BSA, 8 ng/ul poly(dA-dT):(dA-dT), 550 ng complex, 60 min, room tempe; high values mean tight binding). Conditions: protein: recombinant;recombinant; tags: 6xHis;6xHis; copies: 1;1; label: 3' end of printed strand (linker) attached to glass slide; dsDNA, one strand shown.
MYC (p64);MAX (p21), in MYC:MAX, sequence (P01106 16-454, chain 1 of 2): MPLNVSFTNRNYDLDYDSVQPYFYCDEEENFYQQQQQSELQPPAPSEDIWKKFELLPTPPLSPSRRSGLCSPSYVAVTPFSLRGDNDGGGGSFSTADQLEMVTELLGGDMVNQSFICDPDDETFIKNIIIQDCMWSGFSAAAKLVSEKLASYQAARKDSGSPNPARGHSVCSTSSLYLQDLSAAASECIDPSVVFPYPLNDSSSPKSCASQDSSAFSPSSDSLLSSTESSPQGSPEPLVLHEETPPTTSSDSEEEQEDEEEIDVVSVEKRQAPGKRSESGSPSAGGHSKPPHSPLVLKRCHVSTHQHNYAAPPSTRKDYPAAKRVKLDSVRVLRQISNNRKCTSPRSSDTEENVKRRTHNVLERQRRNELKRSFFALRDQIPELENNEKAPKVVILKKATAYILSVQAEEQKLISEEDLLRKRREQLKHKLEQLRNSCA
MYC (p64);MAX (p21), in MYC:MAX, sequence (P61244 other isoform, or with tags, fused parts or gaps |, chain 2 of 2): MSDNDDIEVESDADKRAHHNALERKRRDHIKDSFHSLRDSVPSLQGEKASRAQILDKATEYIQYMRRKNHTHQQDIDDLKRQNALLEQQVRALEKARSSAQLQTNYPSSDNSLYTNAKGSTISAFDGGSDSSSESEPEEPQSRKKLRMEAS
Summary of the method: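 A custom Agilent glass array held ~5000 unique 12-nt sequences in triplicate spots, made double-stranded by primer extension. His-tagged human MYC:MAX or MAX:MAX dimers (550 ng, produced in E. coli) were applied for 60 min at room temperature in Tris-KCl buffer, pH 7.5, with NP40, BSA and poly(dA-dT) competitor. Anti-MAX and secondary antibodies detected bound protein, with scanning at 543 nm, and binding is given as log2 normalized fluorescence.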
“CCGGCTGATGTAATGTATTAATAGCTAAGATTACTATATCGACG” was tested, and the binding signal was 0.000857 log2 normalized fluorescence. “CCGGCTATTACGTGGTATTAATAGCTAAGATTACTATATCGACG” was tested, and the binding signal was 0.323 log2 normalized fluorescence. In the case of “CCGGCCTGCACGTGGTATTAATAGCTAAGATTACTATATCGACG”, the binding signal is reported as 0.875 log2 normalized fluorescence. In the case of “CCGGCTGACACGTGGGCTTAATAGCTAAGATTACTATATCGACG”, the binding signal is reported as 0.74 log2 normalized fluorescence. “CCGGCTGATATGACGTATTAATAGCTAAGATTACTATATCGACG” was tested, and the binding signal was 0.0181 log2 normalized fluorescence. With “CCGGCTGCCACGAGGAATTAATAGCTAAGATTACTATATCGACG” the binding signal was 0.707 log2 normalized fluorescence. For “CCGGCTGTCATGTGGTATTAATAGCTAAGATTACTATATCGACG”, the binding signal was 0.631 log2 normalized fluorescence. “CCGGCTGACACGATATATTAATAGCTAAGATTACTATATCGACG” was tested, and the binding signal was 0.408 log2 normalized fluorescence. With “CCGGCTGAGTGACAGTATTAATAGCTAAGATTACTATATCGACG” the binding signal was 0.00932 log2 normalized fluorescence. For “CCGGCAGACTCGTTGTATTAATAGCTAAGATTACTATATCGACG”, the binding signal was 0.374 log2 normalized fluorescence. In the case of “CCGGCTGAGGCAAGGTATTAATAGCTAAGATTACTATATCGACG”, the binding signal is reported as 0.281 log2 normalized fluorescence. With “CCGGCGGACACGAGGTATTAATAGCTAAGATTACTATATCGACG” the binding signal was 0.562 log2 normalized fluorescence. In the case of “CCGGCTGACGCGTCGTATTAATAGCTAAGATTACTATATCGACG”, the binding signal is reported as 0.46 log2 normalized fluorescence. For “CCGGCTGATAAGGTGTATTAATAGCTAAGATTACTATATCGACG”, the binding signal was 0.0319 log2 normalized fluorescence. In the case of “CCGGCTGACCTCCCGTATTAATAGCTAAGATTACTATATCGACG”, the binding signal is reported as 0.167 log2 normalized fluorescence. In the case of “CCGGCTGAACAAGTGTATTAATAGCTAAGATTACTATATCGACG”, the binding signal is reported as 0.224 log2 normalized fluorescence. “CCGGCTTACACGTGGAATTAATAGCTAAGATTACTATATCGACG” was tested, and the binding signal was 0.667 log2 normalized fluorescence. With “CCGGCTGACACGCATTATTAATAGCTAAGATTACTATATCGACG” the binding signal was 0.524 log2 normalized fluorescence. “CCGGCTGACGACAAGTATTAATAGCTAAGATTACTATATCGACG” was tested, and the binding signal was 0.0769 log2 normalized fluorescence. With “CCGGCTGAGATGCTGTATTAATAGCTAAGATTACTATATCGACG” the binding signal was -0.0512 log2 normalized fluorescence. “CCGGCTATCACGTGGTATTAATAGCTAAGATTACTATATCGACG” was tested, and the binding signal was 0.71 log2 normalized fluorescence. “CCGGCTGAAACCAAGTATTAATAGCTAAGATTACTATATCGACG” was tested, and the binding signal was 0.0737 log2 normalized fluorescence. With “CCGGCTGTCACGTGTTCTTAATAGCTAAGATTACTATATCGACG” the binding signal was 0.848 log2 normalized fluorescence. “CCGGCTGACTCCAAGTATTAATAGCTAAGATTACTATATCGACG” was tested, and the binding signal was 0.0835 log2 normalized fluorescence. For “CCGGCTGGGTCGTGGTATTAATAGCTAAGATTACTATATCGACG”, the binding signal was 0.0754 log2 normalized fluorescence. “CCGGCTGAATCTTGGTATTAATAGCTAAGATTACTATATCGACG” was tested, and the binding signal was -0.0321 log2 normalized fluorescence. For “CCGGCTGATGGGCAGTATTAATAGCTAAGATTACTATATCGACG”, the binding signal was 0.0215 log2 normalized fluorescence. In the case of “CCGGCTGACCTGTTGTATTAATAGCTAAGATTACTATATCGACG”, the binding signal is reported as 0.216 log2 normalized fluorescence. With “CCGGCTGACTGGAGGTATTAATAGCTAAGATTACTATATCGACG” the binding signal was 0.07 log2 normalized fluorescence. “CCGGCTCAGACGTGGTATTAATAGCTAAGATTACTATATCGACG” was tested, and the binding signal was 0.391 log2 normalized fluorescence. “CCGGCTTACACGTGGCGTTAATAGCTAAGATTACTATATCGACG” was tested, and the binding signal was 0.878 log2 normalized fluorescence. With “CCGGCTGAGGGGGAGTATTAATAGCTAAGATTACTATATCGACG” the binding signal was 0.823 log2 normalized fluorescence. “CCGGCCTTCACGTGGTATTAATAGCTAAGATTACTATATCGACG” was tested, and the binding signal was 0.765 log2 normalized fluorescence. For “CCGGCTGAACGCTAGTATTAATAGCTAAGATTACTATATCGACG”, the binding signal was 0.178 log2 normalized fluorescence. “CCGGCCAACACGTGGTATTAATAGCTAAGATTACTATATCGACG” was tested, and the binding signal was 0.937 log2 normalized fluorescence. “CCGGCTGAGTGATCGTATTAATAGCTAAGATTACTATATCGACG” was tested, and the binding signal was 0.194 log2 normalized fluorescence. In the case of “CCGGCCGACACGTTGTATTAATAGCTAAGATTACTATATCGACG”, the binding signal is reported as 0.656 log2 normalized fluorescence. In the case of “CCGGCTCACACGTGATATTAATAGCTAAGATTACTATATCGACG”, the binding signal is reported as 0.75 log2 normalized fluorescence. For “CCGGCTGAGTGAGGGTATTAATAGCTAAGATTACTATATCGACG”, the binding signal was 0.097 log2 normalized fluorescence. With “CCGGCAGACACATGGTATTAATAGCTAAGATTACTATATCGACG” the binding signal was 0.834 log2 normalized fluorescence. With “CCGGCTGAACATGGGTATTAATAGCTAAGATTACTATATCGACG” the binding signal was 0.288 log2 normalized fluorescence. For “CCGGCTGACACATGGTTTTAATAGCTAAGATTACTATATCGACG”, the binding signal was 0.817 log2 normalized fluorescence. In the case of “CCGGCTGACACGTGGCCTTAATAGCTAAGATTACTATATCGACG”, the binding signal is reported as 0.897 log2 normalized fluorescence. For “CCGGCTGACACGTTAGATTAATAGCTAAGATTACTATATCGACG”, the binding signal was 0.482 log2 normalized fluorescence. “CCGGCCTCCACGTGGTATTAATAGCTAAGATTACTATATCGACG” was tested, and the binding signal was 0.737 log2 normalized fluorescence. For “CCGGCTGACGCGTGATATTAATAGCTAAGATTACTATATCGACG”, the binding signal was 0.675 log2 normalized fluorescence. For “CCGGCGTACACGTGGTCTTAATAGCTAAGATTACTATATCGACG”, the binding signal was 0.89 log2 normalized fluorescence. In the case of “CCGGCAGCCACGTGGTATTAATAGCTAAGATTACTATATCGACG”, the binding signal is reported as 0.908 log2 normalized fluorescence. “CCGGCTGACTGTGAGTATTAATAGCTAAGATTACTATATCGACG” was tested, and the binding signal was 0.00564 log2 normalized fluorescence. “CCGGCAGACACGAGGTTTTAATAGCTAAGATTACTATATCGACG” was tested, and the binding signal was 0.64 log2 normalized fluorescence. With “CCGGCTCCCACGTGGTATTAATAGCTAAGATTACTATATCGACG” the binding signal was 0.763 log2 normalized fluorescence. For “CCGGCTGATGTTAGGTATTAATAGCTAAGATTACTATATCGACG”, the binding signal was 0.122 log2 normalized fluorescence. With “CCGGCTTACAAGTGTTATTAATAGCTAAGATTACTATATCGACG” the binding signal was 0.479 log2 normalized fluorescence.
